Assay results reported in ChEMBL document CHEMBL1961873, “Compounds: GSK PKIS; Assays: Nanosyn kinase panel” (2012).

Tests used:
[1] = target: Glycogen synthase kinase-3 alpha (Homo sapiens) (UniProt P49840); settings: at 0.1 µM
[2] = target: Glycogen synthase kinase-3 alpha (Homo sapiens) (UniProt P49840); settings: at 1 µM
[3] = target: Glycogen synthase kinase-3 beta (Homo sapiens) (UniProt P49841); settings: at 0.1 µM
[4] = target: Glycogen synthase kinase-3 beta (Homo sapiens) (UniProt P49841); settings: at 1 µM
[5] = target: Homeodomain-interacting protein kinase 1 (Homo sapiens) (UniProt Q86Z02); settings: at 0.1 µM
[6] = target: Homeodomain-interacting protein kinase 1 (Homo sapiens) (UniProt Q86Z02); settings: at 1 µM
[7] = target: Homeodomain-interacting protein kinase 4 (Homo sapiens) (UniProt Q8NE63); settings: at 0.1 µM
[8] = target: Homeodomain-interacting protein kinase 4 (Homo sapiens) (UniProt Q8NE63); settings: at 1 µM
[9] = target: Mitogen-activated protein kinase 9 (Homo sapiens) (UniProt P45984); settings: at 0.1 µM
Mitogen-activated protein kinase 9 (Homo sapiens), sequence (P45984 whole entry, looked up): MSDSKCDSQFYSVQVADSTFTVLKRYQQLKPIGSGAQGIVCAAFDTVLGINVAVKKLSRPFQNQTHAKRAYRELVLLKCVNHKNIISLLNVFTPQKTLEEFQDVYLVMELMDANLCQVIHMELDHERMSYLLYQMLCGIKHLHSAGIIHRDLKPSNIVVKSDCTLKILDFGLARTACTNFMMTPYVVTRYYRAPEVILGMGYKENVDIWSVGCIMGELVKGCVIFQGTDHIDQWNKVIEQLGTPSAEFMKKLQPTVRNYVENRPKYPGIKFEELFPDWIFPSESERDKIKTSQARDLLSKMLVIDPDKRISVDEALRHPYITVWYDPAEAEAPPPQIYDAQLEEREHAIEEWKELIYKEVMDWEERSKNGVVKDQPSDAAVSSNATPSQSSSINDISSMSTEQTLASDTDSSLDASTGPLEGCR

[10] = target: Mitogen-activated protein kinase 9 (Homo sapiens) (UniProt P45984); settings: at 1 µM
[11] = target: Mitogen-activated protein kinase 1 (Homo sapiens) (UniProt P28482); settings: at 0.1 µM
[12] = target: Mitogen-activated protein kinase 1 (Homo sapiens) (UniProt P28482); settings: at 1 µM
[13] = target: Mitogen-activated protein kinase 3 (Homo sapiens) (UniProt P27361); settings: at 0.1 µM
Mitogen-activated protein kinase 3 (Homo sapiens), sequence (P27361 whole entry): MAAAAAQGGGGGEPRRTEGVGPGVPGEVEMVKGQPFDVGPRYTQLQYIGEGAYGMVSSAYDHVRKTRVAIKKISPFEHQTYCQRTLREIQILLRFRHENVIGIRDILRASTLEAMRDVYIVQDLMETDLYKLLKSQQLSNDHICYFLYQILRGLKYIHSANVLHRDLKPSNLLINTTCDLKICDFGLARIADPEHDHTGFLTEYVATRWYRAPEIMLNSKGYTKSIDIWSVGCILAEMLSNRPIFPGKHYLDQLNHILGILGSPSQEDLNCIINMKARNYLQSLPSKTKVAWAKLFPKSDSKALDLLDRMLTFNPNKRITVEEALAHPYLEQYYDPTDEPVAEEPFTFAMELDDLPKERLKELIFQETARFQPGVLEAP

[14] = target: Mitogen-activated protein kinase 3 (Homo sapiens) (UniProt P27361); settings: at 1 µM
[15] = target: SRSF protein kinase 3 (Homo sapiens) (UniProt Q9UPE1); settings: at 0.1 µM
[16] = target: SRSF protein kinase 3 (Homo sapiens) (UniProt Q9UPE1); settings: at 1 µM
[17] = target: Mitogen-activated protein kinase 14 (Homo sapiens) (UniProt Q16539); settings: at 0.1 µM
[18] = target: Mitogen-activated protein kinase 14 (Homo sapiens) (UniProt Q16539); settings: at 1 µM
[19] = target: Mitogen-activated protein kinase 11 (Homo sapiens) (UniProt Q15759); settings: at 0.1 µM
Mitogen-activated protein kinase 11 (Homo sapiens), sequence (Q15759 whole entry): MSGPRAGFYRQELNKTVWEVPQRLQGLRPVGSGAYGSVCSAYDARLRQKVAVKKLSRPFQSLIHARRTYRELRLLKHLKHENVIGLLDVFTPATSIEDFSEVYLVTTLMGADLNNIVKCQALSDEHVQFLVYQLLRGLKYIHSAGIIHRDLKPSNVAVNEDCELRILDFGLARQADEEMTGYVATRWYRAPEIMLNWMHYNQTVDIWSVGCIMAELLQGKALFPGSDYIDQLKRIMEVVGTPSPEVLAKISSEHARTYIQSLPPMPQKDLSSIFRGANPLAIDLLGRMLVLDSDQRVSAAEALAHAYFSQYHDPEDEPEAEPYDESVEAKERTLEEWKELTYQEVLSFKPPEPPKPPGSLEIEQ

[20] = target: Mitogen-activated protein kinase 11 (Homo sapiens) (UniProt Q15759); settings: at 1 µM
[21] = target: Mitogen-activated protein kinase 13 (Homo sapiens) (UniProt O15264); settings: at 0.1 µM
Mitogen-activated protein kinase 13 (Homo sapiens), sequence (O15264 whole entry): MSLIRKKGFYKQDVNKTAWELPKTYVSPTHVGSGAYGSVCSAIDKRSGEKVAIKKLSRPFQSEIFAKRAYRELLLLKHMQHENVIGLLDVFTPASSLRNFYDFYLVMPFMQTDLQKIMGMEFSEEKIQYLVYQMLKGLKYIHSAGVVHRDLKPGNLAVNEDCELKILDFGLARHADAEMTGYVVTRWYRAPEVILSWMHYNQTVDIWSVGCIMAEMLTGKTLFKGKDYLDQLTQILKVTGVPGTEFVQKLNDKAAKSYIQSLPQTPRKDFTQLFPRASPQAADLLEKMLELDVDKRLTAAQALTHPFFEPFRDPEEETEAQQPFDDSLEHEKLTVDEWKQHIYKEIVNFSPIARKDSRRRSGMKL

[22] = target: Mitogen-activated protein kinase 13 (Homo sapiens) (UniProt O15264); settings: at 1 µM
[23] = target: Mitogen-activated protein kinase 12 (Homo sapiens) (UniProt P53778); settings: at 0.1 µM
[24] = target: Mitogen-activated protein kinase 12 (Homo sapiens) (UniProt P53778); settings: at 1 µM
[25] = target: SRSF protein kinase 1 (Homo sapiens) (UniProt Q96SB4); settings: at 0.1 µM
[26] = target: SRSF protein kinase 1 (Homo sapiens) (UniProt Q96SB4); settings: at 1 µM
[27] = target: Phosphatidylinositol 4,5-bisphosphate 3-kinase catalytic subunit alpha isoform (Homo sapiens) (UniProt P42336); settings: at 0.1 µM
[28] = target: Phosphatidylinositol 4,5-bisphosphate 3-kinase catalytic subunit alpha isoform (Homo sapiens) (UniProt P42336); settings: at 1 µM
[29] = target: Phosphatidylinositol 4,5-bisphosphate 3-kinase catalytic subunit delta isoform (Homo sapiens) (UniProt O00329); settings: at 0.1 µM
Phosphatidylinositol 4,5-bisphosphate 3-kinase catalytic subunit delta isoform (Homo sapiens), sequence (O00329 whole entry, canonical isoform): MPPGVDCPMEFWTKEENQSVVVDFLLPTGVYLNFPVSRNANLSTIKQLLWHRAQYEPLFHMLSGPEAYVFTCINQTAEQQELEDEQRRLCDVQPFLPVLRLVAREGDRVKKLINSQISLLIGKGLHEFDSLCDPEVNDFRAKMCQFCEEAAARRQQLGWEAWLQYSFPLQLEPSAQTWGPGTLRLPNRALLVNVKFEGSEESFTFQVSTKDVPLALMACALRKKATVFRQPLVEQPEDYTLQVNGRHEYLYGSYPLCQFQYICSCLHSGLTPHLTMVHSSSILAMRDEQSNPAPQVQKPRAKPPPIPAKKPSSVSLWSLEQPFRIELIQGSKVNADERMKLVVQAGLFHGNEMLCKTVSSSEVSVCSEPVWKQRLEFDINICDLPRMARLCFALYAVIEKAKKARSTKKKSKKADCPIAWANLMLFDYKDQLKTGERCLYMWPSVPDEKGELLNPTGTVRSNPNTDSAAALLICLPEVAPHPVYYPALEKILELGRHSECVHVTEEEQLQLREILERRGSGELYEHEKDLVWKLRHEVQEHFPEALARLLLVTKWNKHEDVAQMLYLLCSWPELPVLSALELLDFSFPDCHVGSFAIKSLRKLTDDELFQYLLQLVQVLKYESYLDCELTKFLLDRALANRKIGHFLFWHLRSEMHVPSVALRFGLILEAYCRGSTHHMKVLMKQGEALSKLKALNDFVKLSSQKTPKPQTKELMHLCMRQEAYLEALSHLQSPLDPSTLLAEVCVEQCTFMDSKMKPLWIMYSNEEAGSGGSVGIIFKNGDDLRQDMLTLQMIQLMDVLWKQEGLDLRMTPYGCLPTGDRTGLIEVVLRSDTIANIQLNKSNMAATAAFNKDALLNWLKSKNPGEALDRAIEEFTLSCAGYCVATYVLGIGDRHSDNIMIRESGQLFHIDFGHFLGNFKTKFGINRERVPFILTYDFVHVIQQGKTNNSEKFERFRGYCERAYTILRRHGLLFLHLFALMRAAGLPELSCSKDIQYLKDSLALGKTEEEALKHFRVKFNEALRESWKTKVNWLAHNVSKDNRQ

[30] = target: Phosphatidylinositol 4,5-bisphosphate 3-kinase catalytic subunit delta isoform (Homo sapiens) (UniProt O00329); settings: at 1 µM
[31] = target: Phosphatidylinositol 4-kinase beta (Homo sapiens) (UniProt Q9UBF8); settings: at 0.1 µM
[32] = target: Phosphatidylinositol 4-kinase beta (Homo sapiens) (UniProt Q9UBF8); settings: at 1 µM
[33] = target: Sphingosine kinase 1 (Homo sapiens) (UniProt Q9NYA1); settings: at 0.1 µM
Sphingosine kinase 1 (Homo sapiens), sequence (Q9NYA1 whole entry): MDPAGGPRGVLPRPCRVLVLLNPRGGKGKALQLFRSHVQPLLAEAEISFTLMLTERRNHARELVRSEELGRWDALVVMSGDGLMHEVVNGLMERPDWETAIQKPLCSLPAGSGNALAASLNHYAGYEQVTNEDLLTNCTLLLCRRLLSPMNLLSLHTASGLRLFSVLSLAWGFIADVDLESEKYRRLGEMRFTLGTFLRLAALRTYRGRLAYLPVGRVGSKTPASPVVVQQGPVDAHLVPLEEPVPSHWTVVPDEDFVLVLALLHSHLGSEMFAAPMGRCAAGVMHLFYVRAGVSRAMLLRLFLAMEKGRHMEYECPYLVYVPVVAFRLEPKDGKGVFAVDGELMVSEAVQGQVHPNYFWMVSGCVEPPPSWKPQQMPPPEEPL

[34] = target: Sphingosine kinase 1 (Homo sapiens) (UniProt Q9NYA1); settings: at 1 µM
[35] = target: Sphingosine kinase 2 (Homo sapiens) (UniProt Q9NRA0); settings: at 0.1 µM
[36] = target: Sphingosine kinase 2 (Homo sapiens) (UniProt Q9NRA0); settings: at 1 µM
[37] = target: Casein kinase II subunit alpha (Homo sapiens) (UniProt P68400); settings: at 0.1 µM
[38] = target: Casein kinase II subunit alpha (Homo sapiens) (UniProt P68400); settings: at 1 µM
[39] = target: Inhibitor of nuclear factor kappa-B kinase subunit alpha (Homo sapiens) (UniProt O15111); settings: at 0.1 µM
[40] = target: Inhibitor of nuclear factor kappa-B kinase subunit alpha (Homo sapiens) (UniProt O15111); settings: at 1 µM
[41] = target: Inhibitor of nuclear factor kappa-B kinase subunit beta (Homo sapiens) (UniProt O14920); settings: at 0.1 µM
[42] = target: Inhibitor of nuclear factor kappa-B kinase subunit beta (Homo sapiens) (UniProt O14920); settings: at 1 µM
[43] = target: Inhibitor of nuclear factor kappa-B kinase subunit epsilon (Homo sapiens) (UniProt Q14164); settings: at 0.1 µM
[44] = target: Inhibitor of nuclear factor kappa-B kinase subunit epsilon (Homo sapiens) (UniProt Q14164); settings: at 1 µM
[45] = target: Serine/threonine-protein kinase Nek1 (Homo sapiens) (UniProt Q96PY6); settings: at 0.1 µM
[46] = target: Serine/threonine-protein kinase Nek1 (Homo sapiens) (UniProt Q96PY6); settings: at 1 µM
[47] = target: Serine/threonine-protein kinase Nek2 (Homo sapiens) (UniProt P51955); settings: at 0.1 µM
Serine/threonine-protein kinase Nek2 (Homo sapiens), sequence (P51955 whole entry): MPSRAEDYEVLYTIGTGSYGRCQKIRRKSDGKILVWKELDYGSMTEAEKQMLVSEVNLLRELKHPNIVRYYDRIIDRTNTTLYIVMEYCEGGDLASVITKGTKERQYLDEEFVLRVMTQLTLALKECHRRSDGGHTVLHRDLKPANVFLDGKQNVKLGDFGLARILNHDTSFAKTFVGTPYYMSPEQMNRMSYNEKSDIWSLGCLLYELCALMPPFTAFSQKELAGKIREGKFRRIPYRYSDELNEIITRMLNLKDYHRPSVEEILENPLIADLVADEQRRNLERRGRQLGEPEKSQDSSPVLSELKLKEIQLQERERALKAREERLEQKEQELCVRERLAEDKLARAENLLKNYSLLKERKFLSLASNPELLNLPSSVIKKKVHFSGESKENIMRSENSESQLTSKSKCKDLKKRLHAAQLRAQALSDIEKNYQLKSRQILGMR

[48] = target: Serine/threonine-protein kinase Nek2 (Homo sapiens) (UniProt P51955); settings: at 1 µM
[49] = target: Serine/threonine-protein kinase Nek6 (Homo sapiens) (UniProt Q9HC98); settings: at 0.1 µM
Serine/threonine-protein kinase Nek6 (Homo sapiens), sequence (Q9HC98 whole entry): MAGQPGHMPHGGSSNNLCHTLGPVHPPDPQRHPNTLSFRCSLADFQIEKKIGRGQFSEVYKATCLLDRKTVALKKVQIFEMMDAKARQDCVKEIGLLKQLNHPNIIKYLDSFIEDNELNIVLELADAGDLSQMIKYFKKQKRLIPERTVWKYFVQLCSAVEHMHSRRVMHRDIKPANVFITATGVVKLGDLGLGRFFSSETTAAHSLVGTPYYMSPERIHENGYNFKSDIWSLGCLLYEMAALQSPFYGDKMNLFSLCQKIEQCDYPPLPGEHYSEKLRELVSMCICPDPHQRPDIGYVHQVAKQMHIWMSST

[50] = target: Serine/threonine-protein kinase Nek6 (Homo sapiens) (UniProt Q9HC98); settings: at 1 µM
[51] = target: Serine/threonine-protein kinase Nek7 (Homo sapiens) (UniProt Q8TDX7); settings: at 0.1 µM
[52] = target: Serine/threonine-protein kinase Nek7 (Homo sapiens) (UniProt Q8TDX7); settings: at 1 µM
[53] = target: Serine/threonine-protein kinase Nek9 (Homo sapiens) (UniProt Q8TD19); settings: at 0.1 µM
[54] = target: Serine/threonine-protein kinase Nek9 (Homo sapiens) (UniProt Q8TD19); settings: at 1 µM
[55] = target: Serine/threonine-protein kinase PLK1 (Homo sapiens) (UniProt P53350); settings: at 0.1 µM
Serine/threonine-protein kinase PLK1 (Homo sapiens), sequence (P53350 whole entry): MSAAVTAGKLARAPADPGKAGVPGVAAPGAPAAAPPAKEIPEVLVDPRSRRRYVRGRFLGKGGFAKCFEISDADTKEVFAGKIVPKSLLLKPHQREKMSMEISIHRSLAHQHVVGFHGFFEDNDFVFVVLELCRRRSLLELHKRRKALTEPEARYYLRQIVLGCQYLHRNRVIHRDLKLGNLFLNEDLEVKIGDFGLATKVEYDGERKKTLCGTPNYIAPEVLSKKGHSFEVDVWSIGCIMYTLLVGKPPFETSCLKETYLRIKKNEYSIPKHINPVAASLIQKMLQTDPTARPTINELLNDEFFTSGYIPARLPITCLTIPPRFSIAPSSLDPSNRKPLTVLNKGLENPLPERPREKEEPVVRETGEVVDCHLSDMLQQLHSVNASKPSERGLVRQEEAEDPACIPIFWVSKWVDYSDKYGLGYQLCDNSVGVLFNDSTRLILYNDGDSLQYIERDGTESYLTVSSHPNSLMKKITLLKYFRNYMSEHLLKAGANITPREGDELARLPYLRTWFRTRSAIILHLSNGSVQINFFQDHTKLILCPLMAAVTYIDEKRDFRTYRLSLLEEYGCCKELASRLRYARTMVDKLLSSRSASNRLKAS

[56] = target: Serine/threonine-protein kinase PLK1 (Homo sapiens) (UniProt P53350); settings: at 1 µM

Glycogen synthase kinase-3 alpha (Homo sapiens), sequence (P49840 2-483 limits assumed): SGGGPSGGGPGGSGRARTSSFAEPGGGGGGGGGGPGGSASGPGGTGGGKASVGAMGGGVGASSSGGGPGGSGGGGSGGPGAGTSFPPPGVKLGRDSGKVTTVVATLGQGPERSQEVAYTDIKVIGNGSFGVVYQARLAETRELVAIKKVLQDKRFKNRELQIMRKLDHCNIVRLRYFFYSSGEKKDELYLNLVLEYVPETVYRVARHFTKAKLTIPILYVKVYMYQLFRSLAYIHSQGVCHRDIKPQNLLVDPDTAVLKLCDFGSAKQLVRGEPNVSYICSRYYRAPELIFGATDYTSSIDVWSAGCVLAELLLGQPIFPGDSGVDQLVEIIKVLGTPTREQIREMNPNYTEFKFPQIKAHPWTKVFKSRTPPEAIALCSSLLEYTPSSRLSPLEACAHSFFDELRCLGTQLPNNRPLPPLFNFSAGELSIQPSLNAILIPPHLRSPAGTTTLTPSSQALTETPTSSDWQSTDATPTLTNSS

CNC(=O)Oc1cc(C)c(/C=C/c2cncc(C(=O)NC)c2)c(C)c1
inhibition [1]: 1.71%
inhibition [2]: 5.29%
inhibition [3]: 1.23%
inhibition [4]: 4.75%
inhibition [5]: -0.37%
inhibition [6]: 1.2%
inhibition [7]: 0.96%
inhibition [8]: 3.81%
inhibition [9]: 3.14%
inhibition [10]: 2.28%
inhibition [11]: 1.83%
inhibition [12]: 2.04%
inhibition [13]: 3.1%
inhibition [14]: 2.72%
inhibition [15]: 1.79%
inhibition [16]: 1.43%
inhibition [17]: 3.47%
inhibition [18]: 3.16%
inhibition [19]: 1.39%
inhibition [20]: 2.35%
inhibition [21]: 0.06%
inhibition [22]: 2.61%
inhibition [23]: 0.49%
inhibition [24]: 1.7%
inhibition [25]: -1.34%
inhibition [26]: -4.31%
inhibition [27]: 2.83%
inhibition [28]: 2.08%
inhibition [29]: 1.65%
inhibition [30]: 0.21%
inhibition [31]: 5.69%
inhibition [32]: 3.41%
inhibition [33]: 2.31%
inhibition [34]: 0.63%
inhibition [35]: 0.57%
inhibition [36]: 19.7%
inhibition [37]: 1.53%
inhibition [38]: 0.66%
inhibition [39]: 0.51%
inhibition [40]: -0.7%
inhibition [41]: 3.06%
inhibition [42]: 1.89%
inhibition [43]: 2.27%
inhibition [44]: 0.9%
inhibition [45]: 2.1%
inhibition [46]: 1.49%
inhibition [47]: 2.52%
inhibition [48]: 4.05%
inhibition [49]: -0.26%
inhibition [50]: 1.16%
inhibition [51]: 2.46%
inhibition [52]: 2.99%
inhibition [53]: 6.95%
inhibition [54]: 4.01%
inhibition [55]: 3.92%
inhibition [56]: 2.75%
